High-throughput results from PubChem BioAssay.
GPR151 ag = human GPR151 activation | Q8TDV0 | PathHunter beta-arrestin GPR151 cells, luminescence | activation, % at 11.2 µM | 650,000 tested, 1% active | AID 1508602; in the data active = activation above about 4.9%;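 note: 0% = median of compound wells and 100% = cells with positive control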
Target sequence (Q8TDV0 whole entry, looked up): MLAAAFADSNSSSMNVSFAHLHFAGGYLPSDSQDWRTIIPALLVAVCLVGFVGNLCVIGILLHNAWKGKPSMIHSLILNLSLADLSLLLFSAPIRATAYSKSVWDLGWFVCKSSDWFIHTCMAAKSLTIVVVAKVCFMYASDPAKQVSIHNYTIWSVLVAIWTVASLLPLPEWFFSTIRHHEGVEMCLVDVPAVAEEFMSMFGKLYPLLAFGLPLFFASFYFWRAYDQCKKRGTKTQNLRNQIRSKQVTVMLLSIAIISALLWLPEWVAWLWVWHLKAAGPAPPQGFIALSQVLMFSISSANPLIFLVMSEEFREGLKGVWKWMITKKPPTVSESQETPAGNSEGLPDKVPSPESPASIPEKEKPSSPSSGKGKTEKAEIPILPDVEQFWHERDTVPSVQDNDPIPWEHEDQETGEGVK
TEAD-YAP inh = TEAD-YAP interaction inhibition; inhibition, % at 9.12 µM; 640,000 tested, 1.4% active; AID 1259422; HEK-TIYL cells, TEAD-Gal4/YAP UAS-luciferase luminescence; in the data active = inhibition above about 32%;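 note: 0% = median of test compound wells and 100% = reference inhibitor wells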
MITF primary = human MITF inhibition, primary screen. AlphaScreen MITF homodimerization, bead proximity signal. 650,000 tested, 0.91% active. inhibition, % at 2.6 µM; in the data active = inhibition above about 50%;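 note: 0% = vehicle wells with protein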
FBW7 activator = activators of human E3 ligase FBW7. AID 1259310. normalized activity (activation), % at 26.1 µM. 650,000 tested, 0.13% active. AlphaScreen FBW7–phospho-cyclin E peptide binding, activator screen. Q969H0; in the data active = normalized activity above about 1.9%;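 note: purified mutant Fbw7 with reduced substrate affinity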
GPR151 confirm = confirmation of human GPR151 activators | 6,700 tested, under 10 active | activation, % at 11.2 µM | shares compounds with GPR151 ag | GPR151 PathHunter beta-arrestin cells, luminescence, 90 min; % of EA-reagent control over plate median | AID 1508609;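 active = mean percent activation across replicates above the confirmation screen cutoff of 4.91%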
GPR119 counter = counter-screen for GPR151 activators: effect on human GPR119; shares compounds with GPR151 ag; GPR119 PathHunter beta-arrestin cells, luminescence, 90 min; 0 = compound-well median, 100 = enzyme-acceptor control; activation, % at 11.2 µM; 6,700 tested, 0.3% active; AID 1508611;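 active = mean percent activation in the counterscreen above 29.09%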;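 note: counterscreen on off-target GPR119 to flag nonselective hits from the GPR151 activator screen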
Starred values were filed as active, the others as inactive; nt = not tested or not shown; ! = not active in a repeat. Rows were chosen to be rich in hits. Some 3.5% of all compounds tested hit in one or more screens of this group.

SMILES	GPR151 ag	TEAD-YAP inh	MITF primary	FBW7 activator	GPR151 confirm	GPR119 counter
COc1cc(OC)nc(CSCCNC(=O)CCl)n1	1	10	-1	0	nt	nt
COc1ccc(CCNC(=O)c2cccc(Nc3nc4ccccc4n3C)n2)cc1	7.8*	12	39	0	-1	-16
Cc1noc(C)c1-c1nc(NC2CC2)c2ncn(CCN3CCCC3=O)c2n1	3	2	1	0	nt	nt
O=C1CN(c2ccccc2NC(=O)C2(c3cccs3)CCCC2)CCN1	5.0*	8	11	0	0	7
COc1ccc(-c2nnc(SCC(=O)c3cccc(OC)c3)o2)cc1	-1	5	-2	0	nt	nt
COC(=O)c1c(NC(=S)Nc2ccccc2)sc(Cc2ccccc2)c1C	1	-4	6	0	nt	nt
COc1cccc(-c2noc(CCC(=O)NC(C)C)n2)c1	5.6*	-5	-5	0	-2	-14
CCCCSc1nnc2c(n1)OC(c1cccc(O)c1)Nc1ccc(Br)cc1-2 (stereo unspecified)	0	7	7	0	nt	nt
COC(=O)CCC(=O)Nc1ccc(OC)c(Cl)c1	6.0*	6	-2	0	0	12
C=CCc1cc(Cl)ccc1OCCNCCOC	4	5	44	0	nt	nt
COCCC(=O)Nc1ccc2c(c1)CN(S(=O)(=O)N1CCCC1)CC2	7.5*	1	3	0	0	0
O=C(Nc1ccc([N+](=O)[O-])cc1)C1CC1	7.5*	8	5	0	1	-7
O=C(Nc1cccc(F)c1)c1ccc(Cl)c([N+](=O)[O-])c1	2	13	2	0	nt	nt
Cc1ccc(S(=O)(=O)N2CCC(c3nc(-c4ccccc4C)no3)CC2)cc1	6.2*	14	13	0	0	-10
O=C(N/N=C/c1ccccc1[N+](=O)[O-])c1cccc2ccccc12	7.4*	3	0	0	0	4
Cc1cc(CSc2ccccc2)ccc1NS(C)(=O)=O	5.3*	-26	4	0	0	-4
COc1cccc(C(=O)NCc2c(-c3ccc(Cl)cc3)nc3n2CCS3)c1	2	-8	-5	0	nt	nt
COc1ccc(CC(=O)Nc2cc(Nc3ccccc3-c3ncn[nH]3)ccn2)cc1	-1	13	7	1	nt	nt
NC(=O)C[n+]1cccc(/C=N/O)c1	6.3*	-3	3	0	0	-2
Cn1ccnc1SCc1cc(=O)c(OC(=O)c2ccccc2[N+](=O)[O-])co1	5.8*	6	12	0	0	0
O=C1OC2(C(=O)c3ccccc3C2=O)/C(=C(\O)c2ccccc2)C1=O	1	12	15	0	nt	nt
O=C(Nc1cccnc1)c1ccc([N+](=O)[O-])cc1Cl	-1	-6	-8	0	nt	nt
CCN(CC)c1nc(Nc2cccc(C(F)(F)F)c2)nc(N2CCOCC2)n1	0	-1	-8	0	nt	nt
COc1ccc(CNC(=O)CCS(=O)(=O)c2ccc3c(c2)n(C)c(=O)c(=O)n3C)cc1	0	4	-11	0	nt	nt
COc1ccccc1/C=N/N=C1/NC(=O)C(CC(=O)Nc2cccc(C(C)=O)c2)S1 (stereo unspecified)	12*	-6	-5	0	1	20
Cn1cc(-c2ccc(-c3ccnc(Nc4ccc(-n5cnc(N6CCOCC6)n5)cc4)n3)cc2)cn1	-1	-5	6	0	nt	nt
CSC1=NSC2=NC(=O)/C(=C\c3ccc(C)o3)C(=N)N12	-2	-26	17	0	nt	nt
Cc1c(C(=O)OC(C)C)sc(NC(=O)c2ccccc2F)c1C#N	5.8*	-3	-1	0	0	0
Cn1cccc1/C=C1\SC(=S)NC1=O	5.1*	-2	11	0	0	-6
CSCCC(NC(=O)CCN1C(=O)c2ccccc2C1=O)C(=O)O (stereo unspecified)	1	1	4	0	nt	nt
